Screening results (PubChem)
FLuc counter: counter-screen for miR-21 project: firefly luciferase inhibitors or activators | 360,000 tested, 6.9% active | purified FLuc, Km substrates, luminescence inhibition | P08659 | Potency, µM (top dose mostly 57.5 µM), for inactives: top-dose activity change, negative = inhibition, actives largely listed as inhibitors;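 further: plate controls were vehicle for no effect and reference inhibitor for full effect; nearly all actives have a fitted effect of over 55% in size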
Target sequence (P08659 whole entry, looked up): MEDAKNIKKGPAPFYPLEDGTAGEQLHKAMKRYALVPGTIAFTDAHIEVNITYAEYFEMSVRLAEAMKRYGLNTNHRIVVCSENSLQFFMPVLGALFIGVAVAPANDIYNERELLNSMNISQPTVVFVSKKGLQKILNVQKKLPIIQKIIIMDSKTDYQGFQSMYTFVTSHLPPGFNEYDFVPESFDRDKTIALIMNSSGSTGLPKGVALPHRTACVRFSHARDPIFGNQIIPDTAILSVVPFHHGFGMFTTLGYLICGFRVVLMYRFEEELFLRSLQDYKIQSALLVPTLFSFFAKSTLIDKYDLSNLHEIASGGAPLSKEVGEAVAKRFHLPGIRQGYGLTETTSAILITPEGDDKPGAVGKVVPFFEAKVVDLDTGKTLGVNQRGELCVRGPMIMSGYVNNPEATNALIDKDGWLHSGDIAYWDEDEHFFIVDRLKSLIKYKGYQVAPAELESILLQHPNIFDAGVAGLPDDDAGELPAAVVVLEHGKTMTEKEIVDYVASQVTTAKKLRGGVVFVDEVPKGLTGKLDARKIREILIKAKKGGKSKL
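Purified P. pyralis luciferase (10nM final) with 10uM D-luciferin and 10uM ATP (Km levels) in 50mM Tris acetate pH 7.5, 10mM Mg acetate, 0.01% Tween-20, 0.05% BSA; qHTS 6-point titration, ~60 µM downward; luminescence read.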
SMN2 splice up: SMN2 splice variant enhancement | HEK293 SMN2-luciferase splicing reporter, luminescence, 30-36 h | 210,000 tested, 2.8% active | Potency, µM (series often up to 46.1 µM), for the others: top-dose activity change, positive = activation, hits mostly activators | AID 1458; further: % of control where 0% means no effect; nearly all actives have a fitted effect of over 55% in size
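HEK293 cells carry an SMN2 minigene-luciferase reporter in which exon 7 inclusion puts luciferase in frame. Cells were seeded at 2000 cells/well, attached for 10-12 hours, then exposed to compounds for 30-36 hours at 37C before ONE-Glo luminescence.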
Rab9 promoter act: Rab9 promoter activation; Potency, µM (highest dose often 9.22 µM), for inactives: top-dose activation, negative = inhibition, hits mostly activators; Huh7 Rab9 promoter-luciferase reporter, luminescence, 24 h; 320,000 tested, 2.8% active; AID 485297; further: % of control where 0% means no effect; nearly all actives have a fitted effect of over 60% in size
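Using Huh7 cells stably transfected with Rab9 promoter–luciferase, compounds were incubated 24 h at 37 °C, 5% CO2; luciferase luminescence was read 10 min after reagent addition.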
ELG1 genotox: genotoxicity induction in ELG1-luciferase HEK293T cells | HEK293T ELG1-luciferase reporter, luminescence, 16 h | Potency, µM (doses to about 46 µM), without a hit: at the highest dose activity change, positive = activation, hits mostly activators | 330,000 tested, 1.3% active | AID 504466; further: % of control where 0% means no effect; nearly all actives have a fitted effect of over 60% in size
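Step 1: seed 2,000 HEK293T ELG1-luciferase cells per well. Step 2: add compound or DMSO, incubate 16 hr at 37 °C. Step 3: ONE-Glo, 30 min at room temperature, read luminescence.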
NPC1 prom act: activators of NPC1 promoter; Huh7 NPC1 promoter luciferase reporter, 24 h; Potency, µM (titrated, usually from 9.22 µM), for the others: top-dose activation, actives largely listed as activators; 320,000 tested, 2.4% active; AID 485313; further: % of control where 0% means no effect; nearly all actives have a fitted effect of over 60% in size
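Stable NPC1-promoter luciferase Huh7 line; cpd (DMSO) 24 h, 37 °C, 5% CO2; Amplite luciferase reagent 10 min RT; luminescence readout. qHTS format.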
The depositor's hits bear a star; ? = inconclusive; / = no result given; [ ] = dose if it differs, or a comment. Rows were chosen to be rich in hits. Some 7.4% of all compounds tested hit in one or more screens of this group. The call rests on the fitted dose curve; in most records, active means well fitted curve in the direction sought with a large enough effect; inconclusive means small, poorly fitted or top-dose-only effect, or another doubt; inactive means no such curve, though single readings can be large; an effect the other way counts as inactive or inconclusive. Potency means the concentration at half of the fitted maximal effect.

SMILES	FLuc counter	SMN2 splice up	Rab9 promoter act	ELG1 genotox	NPC1 prom act
CCCn1c(-c2ccc(F)cc2)nc2c(NCCCCN(C)C)nc(C)nc21	/	-2%	/	/	/
C#CCn1cc(C=C2C(=O)c3ccccc3C2=O)c2ccccc21	2.4µM*	22%	3%	17%	18%
Cc1cc(C)c2c(n1)SCCN2C(=O)Nc1ccc(C(=O)Nc2cc(Cl)ccc2C)cc1	0%	/	/	/	/
COCCn1c(SCC(=O)N2CCC(C)CC2)nc2ccccc2c1=O	0%	-12%	5%	-1%	-3%
Cn1cc(Cl)c(C(=O)Nc2nccs2)n1	-19%	/	22%	24%	16%
Cc1nnc2c3ccccc3nc(N3CCN(c4cccc(Cl)c4)CC3)n12	-11%	/	/	/	/
O=C(NNC(=O)c1ccc(Cl)cc1Cl)Nc1ccccc1	-3%	12%	-1%	-1%	1%
Clc1ccccc1Nc1ncnc2c1nc1n2CCCCC1	17µM*	/	/	/	/
CCOC(=O)c1ccc(-n2c(CCC(=O)O)ccc2-c2ccccc2)cc1O	?	9%	/	/	/
O=C(CCS(=O)(=O)c1ccccc1)NC12CC3CC(CC(C3)C1)C2	12µM*	?	3.5µM*	9.2µM*	3.2µM*
CC1CCCCN1C(=O)CSc1nc2ccccc2nc1Cc1ccccc1 (configuration not stated)	-16%	/	/	/	/
COc1ccc(-c2cn(Cc3ccc4ccccc4c3)nn2)cc1	-4%	/	12%	8%	23%
Cc1cccc(NC(=O)Nc2ccc(C)c(C)c2)n1	2.1µM*	?	?	?	?
c1ccc2c(c1)oc1c(NCC3CCCO3)ncnc12 (configuration not stated)	17µM*	0%	11%	2%	-4%
CCOc1ccc(Nc2nc(N)c3ccccc3n2)cc1	0.43µM*	/	0.71µM*	0.58µM*	0.89µM*
CSc1ccccc1OCc1cc(C(=O)N2CCN(C3CCCC3)C(=O)C2)no1	17µM*	/	?	?	?
CN1/C(=C\C=C2/C(=O)Oc3ccccc3C2=O)C(C)(C)c2ccccc21	?	?	2.8µM*	?	?
CC[C@@H](C)[C@H](NS(=O)(=O)c1cccc2ccccc12)C(=O)N[C@H](C=O)Cc1c[nH]c2ccccc12	/	13%	/	/	/
COc1cc(C2CC(=O)N(c3ccccc3)C3=C2C(=O)OC3)cc(OC)c1OC (configuration not stated)	-4%	-9%	/	/	/
CCOC(=O)c1ccc(Nc2nc(N)c3cc(OC)c(OC)cc3n2)cc1	7.6µM*	4%	8%	13%	2%
CC(=O)COc1ccc2c3c(c(=O)oc2c1C)CCCCC3	-18%	?	?	7.3µM*	?
Cc1ccc(Nc2nnc(SCC(=O)N(C)C3CCS(=O)(=O)C3)s2)cc1 (configuration not stated)	8.5µM*	?	25%	12%	23%
Cc1ccc(-c2cc(C(=O)NCc3ccco3)no2)cc1	?	?	2.2µM*	?	2.8µM*
Cc1cc(C(=O)Nc2ccc3c(c2)OCCO3)co1	3.4µM*	/	4.5µM*	?	3.2µM*
C=CCSc1n[nH]c(-c2ccc(OCCC)cc2)n1	11µM*	11µM*	2µM*	4.6µM*	2.5µM*
SMILES	FLuc counter	SMN2 splice up	Rab9 promoter act	ELG1 genotox	NPC1 prom act
Cc1cccc(NS(=O)(=O)c2ccc3c(c2)OCCO3)c1	4%	14µM*	-1%	-7%	-1%
Cc1cc(C)cc(NC(=O)CSc2ncc(S(=O)(=O)c3ccccc3)c(=O)[nH]2)c1	-6%	-4%	-4%	1%	1%
CC(=O)c1c(C)nc(-c2ccc(Cl)cc2)nc1N	6.7µM*	10µM*	3.2µM*	4.1µM*	3.5µM*
Cc1ccccc1-c1cc(C(=O)N/N=C/c2cccnc2)c2ccccc2n1	-6%	/	-1%	2%	0%
Cc1ccc2oc(-c3cccc(NC(=S)NC(=O)c4cccs4)c3)nc2c1	11µM*	1%[1.84 µM]	22%	?	24%
O=C(Nc1nccs1)c1ccc(S(=O)(=O)c2ccccc2)cc1	6%	-12%	0%	-1%	-1%
COc1cc(/C=N/NC(=O)c2ccncc2)ccc1OC(=O)c1ccccc1Cl	?	-1%	-12%	-3%	-6%
FC(F)(F)c1cnc(-c2cnc(-c3ccccn3)nc2)c(Cl)c1	11µM*	11µM*	0.71µM*	2%	?
CCc1nc2sc3c(c2c(=O)n1N)CCC3	3%	-18%	-5%	-2%	0%
